Activity calls are given as the source filed them.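 Rule for the calls: active = cell survival after UV exposure 2 SD above solvent-only control wells at 10 µM, confirmed on one or two repeats; inactive = the rest.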
assay: protection of CHO cells from pyrene-fatty acid UV killing, primary screen, phospholipid biosynthesis inhibitor project, ZR-82 cells, Analyticon library, screen 2 (AID 1347383); conditions: ZR-82 CHO cells, CellTiter Blue, at 10 µM, peroxisome-deficient CHO-K1 variant, with DGAT-1, DGAT-2 and ACAT inhibitors;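 note: survival reflects blocked phospholipid synthesis cutting uptake of the phototoxic fatty acid; compound and fatty acid exposure 3 h then viability read next day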

SMILES	outcome
CCCCCCCCCCCCCCCCC1C(=O)OC(C)C1OC (centres undefined)	inactive
CC(C)(O)C(O)Cc1ccc2c(c1O)COC2 (centres undefined)	inactive
C[C@H]1C=CC2=CCCC[C@@H]2[C@H]1CC[C@@H]1C[C@@H](O)CC(=O)O1	inactive
CC1CC(O)/C=C/C(O)CCC(=O)Cc2c(Cl)c(O)cc(O)c2C(=O)O1 (centres undefined)	inactive
COc1ccc(/C=C/C(=O)O)cc1O	inactive
COc1cc(O)c2c(=O)c3cc(O)c(O)cc3oc2c1	inactive
COc1c2cccc(C)c2c(C=O)c2c(COC(C)=O)coc12	inactive
C=C1CCC2C(C)(C)C(OC(C)=O)CCC2(C)C1COc1ccc2ccc(=O)oc2c1 (centres undefined)	inactive
Cc1cc(O)cc2c(=O)oc(CC(C)O)cc12 (centres undefined)	inactive
Cc1c(O)cc(O)c2c1OC(c1ccccc1)CC2=O (centres undefined)	inactive
O=C(/C=C/c1ccc(O)cc1)c1c(O)cc(O)cc1O	inactive
C=C(C)[C@@H]1Cc2cc3c(cc2O1)OC[C@@]1(O)c2ccc(O)cc2O[C@@H]31	inactive
CC(C)Cc1cnc(CCC(N)=O)c(=O)[nH]1	inactive
COc1cc(C[C@H]2COC[C@@H]2Cc2ccc(O)c(OC)c2)ccc1O	inactive
OC1CC(c2ccccc2)C(O)C(O)C1c1ccccc1 (centres undefined)	inactive
CC(O)C(O)c1ccc(OC(C)C(O)c2ccc(O)cc2)cc1 (centres undefined)	inactive
COc1cc(C[C@H]2C(=O)OC[C@@H]2Cc2ccc(OC)c(OC)c2)ccc1O	inactive
CC#CC#C/C=C1\C=CC2(OC=CC2OC(=O)C=C(C)C)O1 (centres undefined)	inactive
O=C1c2ccccc2C(=O)c2c(O)ccc(O)c21	inactive
